Assay [1] has as its target Lysosomal acid glucosylceramidase (Homo sapiens) (UniProt P04062). The assay can be described thus: Glucocerebrosidase-p2 (AID 348; in the data active means potency below about 10 µM; further: potency means the concentration at half of the fitted maximal effect). As to conditions: purified GBA, blue fluorogenic substrate, 40 min. Summed up:
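Normal human glucocerebrosidase (0.2 nM) with blue fluorogenic substrate (80 uM final) in citrate/phosphate pH 5.9 with 10mM sodium taurocholate, 0.01% tween-20; 40 min RT, NaOH/glycine stop; fluorescence Ex 365/Em 440; AC50 from a titration from 0.6 nM upwards.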

Assay [2] in a line: AP1 Signaling Pathway (AID 357; active means well fitted curve in either direction with a large enough effect, not every such curve was filed as active;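 further: ME-180 reporter cells stimulated with EGF at its EC50 level; on the % scale 0 is the no-effect control and ±100 the full control effect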). As to conditions: ME-180 AP-1-bla reporter, EGF-induced, beta-lactamase ratio, 5 h; at 7.69 µM (top of the series) unless noted. Summed up:
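A ratiometric CCF4 readout (405 nm excitation; 460 and 530 nm emission) quantified AP-1-driven beta-lactamase in ME-180 cells after 5 h with compound and EC50 EGF; AC50 values were derived for activators and inhibitors.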

Assay [3] addresses Cytochrome P450 1A2 (Homo sapiens) (UniProt P05177). The assay can be described thus: p450-cyp1a2 (AID 410; calls by dose curve; further: potency means the concentration at half of the fitted maximal effect). Particulars: recombinant CYP1A2, luciferin-ME demethylation, luminescence; series mostly up to 57 µM. Summed up:
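20nM CYP1A2, 100uM Luciferin-ME (=Km), 100mM KPO4; cpd 10 min RT; +NADPH regen, 60 min RT; stop/detect 20 min; luminescence. Normalized to furafylline 57 uM = full inhibition.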

Assay [4] is described as follows: NFAT Signaling Pathway (AID 444; active means well fitted curve in either direction with a large enough effect, not every such curve was filed as active;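 further: carbachol stimulus at about its EC50 of 1 µM final; on the % scale 0 is the no-effect control and ±100 the full control effect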). As to conditions: Jurkat NFAT-bla M1, carbachol, beta-lactamase ratio, 5 h; at 7.69 µM (top of the series) unless noted. Summed up:
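Jurkat cells with NFAT-driven β-lactamase reporter and co-expressed M1 receptor, stimulated with carbachol (final 1 uM, ~EC50), compound titration, 5 h at 37 °C. CCF4 loaded 1 h at RT; 460/530 nm ratio gave %activity and AC50.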

Assay [5] in a line: Stat Signaling Pathway (AID 446; active means well fitted curve in either direction with a large enough effect, not every such curve was filed as active;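 further: ME-180 cervical cancer cells given 40 pM IL-6 alongside compound; SIE-controlled beta-lactamase reporter measured as 460/530 nm FRET emission ratio; on the % scale 0 is the no-effect control and ±100 the full control effect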). Particulars: ME-180 (cervical carcinoma) SIE beta-lactamase reporter, IL-6 stimulated, 5 h; at 7.69 µM (top of the series) unless noted. Put shortly:
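Emission at 460 and 530 nm (excitation 405 nm) reports SIE-controlled beta-lactamase in ME-180 cells. Cells received compound with 40 pM IL-6 for 5 hrs at 37 C; data scaled between 300 pM IL-6 and 125 nM JAK-inhibitor controls.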

For assay [6], the target named is Glucocorticoid receptor (Homo sapiens) (UniProt P04150). The assay can be described thus: GR-GFP Redistribution (AID 450;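 active means compounds whose dose series gives a full or clear partial fitted curve of increased nuclear translocation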; further: potency means the concentration at half of the fitted maximal effect). Particulars: U2OS GR-GFP nuclear translocation, laser cytometry, 2 h.
Sequence of Glucocorticoid receptor (Homo sapiens) (P04150 whole entry, looked up): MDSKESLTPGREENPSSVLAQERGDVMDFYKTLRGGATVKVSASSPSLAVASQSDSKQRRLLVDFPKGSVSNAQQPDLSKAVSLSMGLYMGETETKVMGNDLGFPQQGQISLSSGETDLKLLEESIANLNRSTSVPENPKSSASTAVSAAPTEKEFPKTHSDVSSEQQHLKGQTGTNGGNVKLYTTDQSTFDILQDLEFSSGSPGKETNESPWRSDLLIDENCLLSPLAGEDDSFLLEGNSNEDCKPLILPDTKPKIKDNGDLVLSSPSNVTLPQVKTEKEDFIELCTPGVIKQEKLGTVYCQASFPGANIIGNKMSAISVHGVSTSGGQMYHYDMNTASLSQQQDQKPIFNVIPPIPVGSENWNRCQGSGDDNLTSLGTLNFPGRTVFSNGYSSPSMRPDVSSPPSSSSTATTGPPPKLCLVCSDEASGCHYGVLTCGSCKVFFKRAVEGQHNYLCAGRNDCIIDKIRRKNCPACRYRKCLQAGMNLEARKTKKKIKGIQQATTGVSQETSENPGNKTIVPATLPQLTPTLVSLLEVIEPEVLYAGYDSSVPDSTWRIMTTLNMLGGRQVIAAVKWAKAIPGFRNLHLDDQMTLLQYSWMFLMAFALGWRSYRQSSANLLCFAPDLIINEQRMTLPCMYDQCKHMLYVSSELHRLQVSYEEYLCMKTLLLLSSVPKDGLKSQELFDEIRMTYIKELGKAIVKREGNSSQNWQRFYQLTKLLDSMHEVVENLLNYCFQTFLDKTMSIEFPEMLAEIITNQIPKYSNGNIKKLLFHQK
Assay [7] has the same target. The assay can be described thus: GR-EFC Redistribution (AID 451; calls by dose curve; further: potency means the concentration at half of the fitted maximal effect). As to conditions: CHO-K1 GR-EFC translocation, beta-gal luminescence, 2 h. Put shortly:
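CHO-K1 cells expressing nuclear EA and GR-ED fragments of b-gal; compounds titrated up to 46 uM final, 2 h at 37 C. GR nuclear translocation read as complemented b-gal luminescence after 1 h RT detection.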

The target of assay [8] is Mitogen-activated protein kinase 10 (Mus musculus) (UniProt Q61831). Briefly: JNK3 AlphaScreen Assay (AID 530; active means well fitted curve in either direction with a large enough effect, not every such curve was filed as active;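 further: kinase came from lysate of stimulated human HepG2 cells; signal reports phosphorylation of biotinylated GST-cJun 1-79 at Ser73 with 10 µM ATP; on the % scale 0 is the no-effect control and ±100 the full control effect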). Particulars: JNK3 lysate, c-Jun phosphorylation; series mostly up to 57.1 µM. Summed up:
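HepG2 lysate (IL-1b/TNFa pre-activated) + biotin-GST-cJun 1-79 + anti-pSer73 cJun; cpd titration, 15 min RT; ATP 10 uM start; Tris pH 7.6, MgCl2, DTT, vanadate; beads in EDTA buffer; AlphaScreen.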
(Bead proximity is the source of the signal in Alpha formats.)

In assay [9] the target is 3',5'-cyclic-AMP phosphodiesterase 4B (Homo sapiens) (UniProt Q07343). The assay can be described thus: qHTS Assay for Inhibitors of PDE-IV (AID 607; active means well fitted activation curve with a large enough effect in the main read-out, with a control signal flat, not every such curve was filed as active; further: % of control where 0% means no effect). As to conditions: HEK293 ACTOne CNG channel cells, membrane potential fluorescence; series mostly up to 22.9 µM. Put shortly: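 The readout is membrane depolarisation from a cAMP-sensing CNG channel, detected with a potential dye at ex 535/em 590. Cells were HEK293-derived (endogenous PDE-IV) at 1000 cells/well, titrated up to 22.9 uM final.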

The target of assay [10] is Cytochrome P450 3A4 (Homo sapiens) (UniProt P08684). The assay can be described thus: qHTS Assay for Activators of Cytochrome P450 3A4 (AID 885). Further: nearly all actives have a fitted effect of over 65% in size. As to conditions: recombinant CYP3A4, Luciferin-PPXE luminescence, 60 min; series mostly up to 57.1 µM. Put shortly: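 Activators are scored by enhanced luminescence from CYP3A4 conversion of luciferin-PPXE (25uM, equal to KM) to luciferin, after 60 min at RT with an NADPH-regenerating system.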
Sequence of Cytochrome P450 3A4 (Homo sapiens) (P08684 whole entry, looked up): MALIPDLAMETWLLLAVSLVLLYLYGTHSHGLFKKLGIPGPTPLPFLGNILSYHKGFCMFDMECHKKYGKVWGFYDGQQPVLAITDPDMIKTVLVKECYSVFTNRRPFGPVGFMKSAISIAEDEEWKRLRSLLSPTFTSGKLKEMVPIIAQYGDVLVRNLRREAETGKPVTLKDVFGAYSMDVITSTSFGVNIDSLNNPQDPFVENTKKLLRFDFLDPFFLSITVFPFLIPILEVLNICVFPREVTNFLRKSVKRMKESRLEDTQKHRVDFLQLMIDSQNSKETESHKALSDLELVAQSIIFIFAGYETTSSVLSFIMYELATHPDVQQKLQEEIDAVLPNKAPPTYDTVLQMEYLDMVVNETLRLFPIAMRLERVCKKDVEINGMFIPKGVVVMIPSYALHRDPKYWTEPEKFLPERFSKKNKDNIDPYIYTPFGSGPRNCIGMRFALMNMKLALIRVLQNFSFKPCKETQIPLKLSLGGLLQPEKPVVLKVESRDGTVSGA
(Quantitative high-throughput screening tests each substance at several concentrations.)

Assay [11] in a line: qHTS Assay for Lipid Storage Modulators (AID 1519; calls by dose curve). Particulars: Drosophila S3 cells, BODIPY lipid droplet/cell ratio, laser cytometry, cells loaded with oleic acid; for activity change, negative = inhibition: at 57.5 µM (top of the series). Summed up:
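Cells seeded at 5,000 per well were treated with compounds over a concentration series and loaded with oleic acid (400 uM, as added). Lipid droplet fluorescence (488 nm excitation, 500-530 nm channel) was read by laser-scanning cytometry and normalized to 20 uM Triacsin C.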

Assay [12] addresses Dual specificity protein kinase CLK4 (Homo sapiens) (UniProt Q9HAZ1). Briefly: qHTS Assay for Inhibitors of CDC-like Kinase 4 (Kinase-Glo Assay) (AID 1770). Further: nearly all actives have a fitted effect of over 65% in size. Further: potency means the concentration at half of the fitted maximal effect. As to conditions: recombinant Clk4, Kinase-Glo ATP depletion luminescence; series mostly up to 66.7 µM. Put shortly:
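25 nM Clk4 with 100 uM RS repeat peptide and 1 uM ATP (final) in Tris pH7.5, 10 mM MgCl2, 4.5 h at room temperature. Remaining ATP measured by Kinase-Glo luciferase luminescence.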

Assay [13] deals with Ubiquitin carboxyl-terminal hydrolase 1 (Homo sapiens) (UniProt O94782). The assay can be described thus: Inhibitors of USP1/UAF1: Pilot qHTS (AID 504865).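 Further: rhodamine fluorescence freed from ubiquitin-rhodamine substrate followed over time; top concentration of the series differs between compounds; on the % scale 0 is the no-effect control and ±100 the full control effect; nearly all actives have a fitted effect of over 35% in size.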 Particulars: purified USP1/UAF1, Ub-rhodamine cleavage fluorescence; series mostly up to 54.9 µM. Put shortly:
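USP1/UAF1 complex at 1 nM preincubated 15 min at room temperature with compound, then Ub-Rho substrate added at 150 nM final. Fluorescence (480/540 nm) read kinetically in 50 mM HEPES pH 7.8, 0.5 mM EDTA, 1 mM TCEP, 0.1 mg/ml BSA, 0.01% Tween-20.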

Assay [14] addresses Cytochrome P450 3A4 (Homo sapiens) (UniProt P08684). Briefly: qHTS Assay for Inhibitors and Substrates of Cytochrome P450 3A4 (AID 884). Further: potency means the concentration at half of the fitted maximal effect; nearly all actives have a fitted effect of over 50% in size. Particulars: recombinant CYP3A4, Luciferin-PPXE luminescence; series mostly up to 57.1 µM. Summed up: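 Luminescent readout of luciferin produced by CYP3A4 (20 nM) dealkylation of Luciferin-PPXE, 25 uM (its KM). NADPH-driven reaction ran 60 min at RT after 10 min compound preincubation; data scaled to 57 uM ketoconazole as 100% inhibition.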

The target in assay [15] is Rap guanine nucleotide exchange factor 3 (Homo sapiens) (UniProt O95398). Briefly: Confirmatory qHTS for agonist of cAMP-regulated guanine nucleotide exchange factor 3 (EPAC1) (AID 1645881).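 Further: EPAC1 catalysed release of BODIPY-GDP from Rap1B seen as fluorescence loss; 100% = effect of cAMP agonist control; nearly all actives have a fitted effect of over 75% in size.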 As to conditions: EPAC1 Rap1B BODIPY-GDP exchange fluorescence; series mostly up to 154 µM.
Sequence of Rap guanine nucleotide exchange factor 3 (Homo sapiens) (O95398 whole entry, looked up): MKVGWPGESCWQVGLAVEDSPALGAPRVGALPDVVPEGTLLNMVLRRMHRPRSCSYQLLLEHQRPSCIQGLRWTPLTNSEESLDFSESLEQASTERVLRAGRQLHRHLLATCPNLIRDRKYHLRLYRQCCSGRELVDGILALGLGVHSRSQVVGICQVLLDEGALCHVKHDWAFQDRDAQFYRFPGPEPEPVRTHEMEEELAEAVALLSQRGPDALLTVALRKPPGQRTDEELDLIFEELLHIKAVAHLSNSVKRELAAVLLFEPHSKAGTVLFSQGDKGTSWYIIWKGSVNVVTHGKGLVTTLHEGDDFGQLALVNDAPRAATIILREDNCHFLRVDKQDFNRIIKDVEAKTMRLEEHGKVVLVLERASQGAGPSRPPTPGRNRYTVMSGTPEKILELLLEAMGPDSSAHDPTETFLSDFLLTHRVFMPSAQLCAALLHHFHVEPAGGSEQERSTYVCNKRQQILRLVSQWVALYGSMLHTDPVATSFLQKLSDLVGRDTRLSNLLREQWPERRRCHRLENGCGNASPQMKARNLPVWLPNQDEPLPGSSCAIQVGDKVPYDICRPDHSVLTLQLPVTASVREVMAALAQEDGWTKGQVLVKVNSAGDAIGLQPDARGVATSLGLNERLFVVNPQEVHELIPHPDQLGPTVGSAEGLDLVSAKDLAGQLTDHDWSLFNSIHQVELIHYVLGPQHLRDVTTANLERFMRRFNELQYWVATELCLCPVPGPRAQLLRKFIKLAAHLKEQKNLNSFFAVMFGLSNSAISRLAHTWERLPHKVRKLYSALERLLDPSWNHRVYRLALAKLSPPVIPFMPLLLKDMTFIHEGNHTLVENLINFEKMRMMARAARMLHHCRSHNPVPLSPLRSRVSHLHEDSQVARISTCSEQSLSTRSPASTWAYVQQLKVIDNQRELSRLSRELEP
Assay [16] deals with Rap guanine nucleotide exchange factor 4 (Homo sapiens) (UniProt Q8WZA2). The assay can be described thus: Confirmatory qHTS for agonist of cAMP-regulated guanine nucleotide exchange factor 4 (EPAC2) (AID 1645884).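 Further: nucleotide exchange releases bodipy-GDP from Rap1 and this lowers its fluorescence; on the % scale 0 is the no-effect control and ±100 the full control effect; nearly all actives have a fitted effect of over 65% in size.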 As to conditions: EPAC2 GEF activity, Rap1B-BODIPY-GDP fluorescence; series mostly up to 154 µM.
Sequence of Rap guanine nucleotide exchange factor 4 (Homo sapiens) (Q8WZA2 whole entry, looked up): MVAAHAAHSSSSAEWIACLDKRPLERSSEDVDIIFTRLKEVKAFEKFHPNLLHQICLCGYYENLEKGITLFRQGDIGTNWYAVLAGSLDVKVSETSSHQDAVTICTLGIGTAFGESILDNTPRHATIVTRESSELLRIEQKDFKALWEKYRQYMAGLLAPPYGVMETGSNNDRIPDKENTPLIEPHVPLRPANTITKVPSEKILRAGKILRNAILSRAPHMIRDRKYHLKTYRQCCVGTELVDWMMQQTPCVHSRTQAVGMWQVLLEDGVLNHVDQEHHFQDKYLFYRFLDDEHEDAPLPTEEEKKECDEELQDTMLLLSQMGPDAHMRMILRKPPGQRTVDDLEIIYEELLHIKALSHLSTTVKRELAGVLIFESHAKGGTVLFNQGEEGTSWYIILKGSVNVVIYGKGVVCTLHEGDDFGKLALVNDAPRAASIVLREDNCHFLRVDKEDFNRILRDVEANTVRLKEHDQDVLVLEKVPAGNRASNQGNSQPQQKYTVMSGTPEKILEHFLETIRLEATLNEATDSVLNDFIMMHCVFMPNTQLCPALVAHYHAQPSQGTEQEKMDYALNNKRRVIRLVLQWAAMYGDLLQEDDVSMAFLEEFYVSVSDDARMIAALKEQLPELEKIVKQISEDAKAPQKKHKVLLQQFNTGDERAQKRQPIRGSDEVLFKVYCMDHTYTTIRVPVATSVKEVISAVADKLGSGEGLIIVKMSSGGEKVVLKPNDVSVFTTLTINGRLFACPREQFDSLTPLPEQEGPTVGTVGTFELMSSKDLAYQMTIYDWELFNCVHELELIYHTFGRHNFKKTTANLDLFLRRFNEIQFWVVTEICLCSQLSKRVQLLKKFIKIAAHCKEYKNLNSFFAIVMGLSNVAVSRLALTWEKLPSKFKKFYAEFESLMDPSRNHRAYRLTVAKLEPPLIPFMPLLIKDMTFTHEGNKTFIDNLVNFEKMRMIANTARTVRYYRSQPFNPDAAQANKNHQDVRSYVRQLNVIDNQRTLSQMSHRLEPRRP
Assay [17] can be described thus: Confirmation and Secondary Assay for Modulators of Hemoglobin Beta Chain Splicing at IVS2 654 locus (AID 910).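 Further: HeLa cells stably carrying EGFP split by mutant beta-globin IVS2-654 intron; % of control where 0% means no effect.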 Particulars: HeLa EGFP-654 splicing reporter, GFP fluorescence, 48 h; series mostly up to 38.3 µM. Put shortly: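 HeLa cells stably expressing EGFP interrupted by β-globin IVS2-654 intron, seeded overnight in Opti-MEM/2% FCS, then treated 2 days at 37 °C. Restored splicing read as total peak GFP intensity per well by laser scanning cytometry (488 nm excitation, 500–520 nm emission); 500 nM antisense PNA as control.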

Assay [18] is described as follows: Confirmation and Secondary Assay for Modulators of Hemoglobin Beta Chain Splicing at IVS2 705 locus (AID 930).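 Further: HeLa cells stably expressing the EGFP-705 splicing reporter; GFP fluorescence per well restored by corrected splicing of the IVS2-705 intron in EGFP; % of control where 0% means no effect.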 Particulars: HeLa EGFP-705 splicing reporter, GFP fluorescence, 48 h; series mostly up to 38.3 µM. Put shortly:
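Secondary splice-site specificity test uses HeLa expressing CMV-driven EGFP interrupted by IVS2-705; cells were treated 2 days at 37C with 500 nM antisense PNA as positive control.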

Assay [19] deals with Rap guanine nucleotide exchange factor 4 (Homo sapiens) (UniProt Q8WZA2). The assay can be described thus: Confirmatory qHTS for antagonist of cAMP-regulated guanine nucleotide exchange factor 4 (EPAC2) (AID 1645885). Further: potency means the concentration at half of the fitted maximal effect; nearly all actives have a fitted effect of over 25% in size. Particulars: EPAC2 Rap1B-BODIPY-GDP exchange fluorescence, biochemical; series mostly up to 114 µM.
Where [20] appears, read: measured here: cell count channel max response.
Setting [21] is: measured here: lipid channel max response.

Several values for one entry are separate records, joined by “and”; a condition that tells them apart may be missing. Equal entries are not always repeated. Results filed as inconclusive are left out. Activity calls are given as the source filed them. Unless noted, the call rests on the fitted dose curve; in most records, active means well fitted curve in the direction sought with a large enough effect; inconclusive means small, poorly fitted or top-dose-only effect, or another doubt; inactive means no such curve, though single readings can be large; an effect the other way counts as inactive or inconclusive.

Sequence of Lysosomal acid glucosylceramidase (Homo sapiens) (P04062 whole entry, looked up): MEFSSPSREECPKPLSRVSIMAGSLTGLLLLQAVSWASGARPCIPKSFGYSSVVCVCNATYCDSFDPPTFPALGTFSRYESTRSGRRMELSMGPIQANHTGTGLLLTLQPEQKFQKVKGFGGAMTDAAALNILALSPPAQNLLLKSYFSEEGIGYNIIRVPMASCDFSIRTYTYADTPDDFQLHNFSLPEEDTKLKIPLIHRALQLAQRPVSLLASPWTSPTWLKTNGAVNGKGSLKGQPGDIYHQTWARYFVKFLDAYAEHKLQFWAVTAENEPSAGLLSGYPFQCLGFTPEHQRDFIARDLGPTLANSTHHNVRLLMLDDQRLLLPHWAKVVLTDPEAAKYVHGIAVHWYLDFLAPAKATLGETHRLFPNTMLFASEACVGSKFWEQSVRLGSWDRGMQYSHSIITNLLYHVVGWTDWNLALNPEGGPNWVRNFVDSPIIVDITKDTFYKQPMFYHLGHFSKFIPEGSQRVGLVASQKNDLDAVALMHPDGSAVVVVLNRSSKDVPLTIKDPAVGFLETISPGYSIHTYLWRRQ
Sequence of Ubiquitin carboxyl-terminal hydrolase 1 (Homo sapiens) (O94782 whole entry, looked up): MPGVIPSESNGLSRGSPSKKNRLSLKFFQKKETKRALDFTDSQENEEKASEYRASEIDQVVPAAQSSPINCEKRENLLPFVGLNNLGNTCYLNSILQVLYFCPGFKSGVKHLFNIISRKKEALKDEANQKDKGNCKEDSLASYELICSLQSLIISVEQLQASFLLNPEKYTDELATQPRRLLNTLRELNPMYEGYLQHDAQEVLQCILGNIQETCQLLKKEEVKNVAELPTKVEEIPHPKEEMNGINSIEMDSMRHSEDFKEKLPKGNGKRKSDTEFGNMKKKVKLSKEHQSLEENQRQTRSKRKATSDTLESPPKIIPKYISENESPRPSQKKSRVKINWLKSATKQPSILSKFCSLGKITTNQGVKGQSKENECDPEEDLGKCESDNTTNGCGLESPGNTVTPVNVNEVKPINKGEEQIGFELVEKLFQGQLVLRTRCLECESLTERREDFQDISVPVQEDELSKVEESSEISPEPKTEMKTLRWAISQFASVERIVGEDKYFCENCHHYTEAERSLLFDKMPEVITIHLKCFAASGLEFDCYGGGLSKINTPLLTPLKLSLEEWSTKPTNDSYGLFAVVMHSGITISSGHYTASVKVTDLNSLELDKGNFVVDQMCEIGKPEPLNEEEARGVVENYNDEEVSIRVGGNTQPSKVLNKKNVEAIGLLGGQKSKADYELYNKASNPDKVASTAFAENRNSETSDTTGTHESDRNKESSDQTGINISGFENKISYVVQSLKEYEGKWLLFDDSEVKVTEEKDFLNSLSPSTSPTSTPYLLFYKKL
Sequence of Cytochrome P450 1A2 (Homo sapiens) (P05177 whole entry, looked up): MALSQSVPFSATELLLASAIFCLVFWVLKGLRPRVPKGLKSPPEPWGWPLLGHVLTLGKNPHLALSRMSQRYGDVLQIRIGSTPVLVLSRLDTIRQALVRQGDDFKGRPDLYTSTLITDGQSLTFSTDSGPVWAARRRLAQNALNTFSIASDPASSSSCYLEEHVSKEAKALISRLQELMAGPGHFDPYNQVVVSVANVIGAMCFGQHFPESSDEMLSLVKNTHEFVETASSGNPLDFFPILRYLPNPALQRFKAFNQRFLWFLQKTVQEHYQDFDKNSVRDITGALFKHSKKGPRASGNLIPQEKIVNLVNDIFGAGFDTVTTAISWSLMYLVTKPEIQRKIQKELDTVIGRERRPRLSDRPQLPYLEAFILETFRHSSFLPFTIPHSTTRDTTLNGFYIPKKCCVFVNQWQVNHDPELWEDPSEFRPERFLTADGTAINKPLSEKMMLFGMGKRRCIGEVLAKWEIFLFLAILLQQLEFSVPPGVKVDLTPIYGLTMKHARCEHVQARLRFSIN

Turning to `CN1CCN(c2ncc3nc(-c4cn(C)c5ccccc45)c(=O)n(C)c3n2)CC1`, the Potency in assay [1] was > 11.4 µM (inactive); in assay [3] it was 31.6 µM (active); in assay [6], > 9.22 µM (inactive); in [7], > 46 µM (inactive). In addition, the figures for the activity change, negative = inhibition in [2], in assay [4] and in assay [11] were -20.2% (inactive), 11.3% (inactive) and 2.17% (inactive), respectively. In addition, the activity, negative = inhibition in assay [5] was 12.5% (inactive). Further, the Potency result in [8], in assay [9], in assay [10], in assay [12] and in assay [13] was “inactive” in each case. Besides, the max response in assay [11] (setting [20]) amounted to 7.27%; in [11] (setting [21]) it was 7.8%.
In the case of `COc1ccccc1CNc1ncncc1-c1ccccc1OC`, the Potency was > 11.4 µM (inactive) in assay [1], > 46 µM (inactive) in assay [6], > 46 µM (inactive) in assay [7] and 0.199 µM (active) in assay [14]. The results for the activity change, negative = inhibition in [2], in [4] and in assay [11] were -8.41% (inactive), -16.1% (inactive) and 6.17% (inactive), respectively. In addition, the activity, negative = inhibition in [5] was -9.32% (inactive). Besides, the Potency entry in [8], in [10], in assay [13], in [15] and in [16] was “inactive” each time. Further, the max response was found to be 3.98% in assay [11] (setting [20]) and 9.74% in assay [11] (setting [21]).
`C[C@@H](Oc1ccc(Oc2cnc3ccc(Cl)cc3n2)cc1)C(=O)O`: in [11], the activity change, negative = inhibition is -0.184% (inactive). The values for the max response in [11] (setting [20]) and in [11] (setting [21]) were -7.54% and -6.55%, respectively.
Taken in the same sequence, the figures for `CCCC1O[C@@H]2C[C@H]3[C@@H]4CCC5=CC(=O)C=C[C@]5(C)C4[C@@H](O)C[C@]3(C)[C@]2(C(=O)CO)O1` (stereo partly drawn) were 0.423% (inactive), -19.9% and -19.5%.
As to `COCCNc1ncnc2ccc(-c3ccc(N(C)C)cc3)cc12`, the Potency in assay [1] was > 11.4 µM (inactive); in assay [3], 0.251 µM (active); in [6] it was > 46 µM (inactive); in assay [7], > 46 µM (inactive); in assay [14], 7.94 µM (active); in assay [12], 8.91 µM (active). Moreover, the activity change, negative = inhibition was -29.4% (inactive) in assay [2], 4.01% (inactive) in assay [4] and -6.08% (inactive) in [11]. Also, the activity, negative = inhibition in assay [5] is -5.06% (inactive). Moreover, the Potency result in assay [8], in assay [9], in [10] and in assay [13] was “inactive” throughout. Further, the max response in assay [11] (setting [20]) was -1.3%; in assay [11] (setting [21]) it was -8.9%.
As for `COC(=O)c1c(C)c2c(c(C)c1O)OC(=O)c1c(C)c(Cl)c(O)c(Cl)c1O2`, the Potency result in [10], in assay [17], in [15] and in assay [16] was “inactive” throughout. In addition, the compound was called inactive in assay [18]. In addition, in [11], the activity change, negative = inhibition is 9.5% (inactive). Moreover, the figures for the max response in assay [11] (setting [20]) and in [11] (setting [21]) were -4.72% and 1.33%, respectively. Also, the Potency in [19] is 2.48 µM (active) and 2.21 µM (active).
`COc1cc(O)c(C(=O)/C=C/c2ccc(OC)c(O)c2)c(OC)c1`: in assay [14], the Potency is 6.31 µM (active). The Potency result in assay [10], in assay [17] and in [15] was “inactive” throughout. Further, the outcome in [18] was inactive. Further, the activity change, negative = inhibition in assay [11] was -24.7% (inactive). For the same compound, the values for the max response in assay [11] (setting [20]) and in assay [11] (setting [21]) were -3.92% and -25.6%, respectively.
For `NC(=NCc1ccc(Cl)c(Cl)c1)NC(=O)c1nc(Cl)c(N)nc1N`, the activity change, negative = inhibition in assay [2] is -11.5% [at 38 µM] (inactive); in [11], 0.442% (inactive). The Potency is 10 µM (active) in assay [3], > 46 µM (inactive) in assay [6] and > 46 µM (inactive) in assay [7]. In [5], the activity, negative = inhibition was 5.12% [at 38 µM] (inactive). For the same compound, the Potency entry in assay [10] is “inactive”. Besides, the max response in assay [11] (setting [20]) is -3.02%; in assay [11] (setting [21]), -2.51%.

The values above are taken from PubChem BioAssay (NCATS).
